CHOP inh = inhibitors of CHOP induction in ER stress response | 3.8% of 220,000 active | inhibition, % at 10 µM | CHO-K1 CHOP-promoter luciferase, tunicamycin-induced, 15-18 h;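 active = compounds that reduced the stress-induced luciferase reporter signal by more than about 70% of percent inhibition, limit read from the data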
WT yeast gro inh = growth inhibition of WT yeast, mitochondrial fusion screen; inhibition, % at 10 µM; 2.1% of 190,000 active; mitochondrial fusion phenotypic screen, WT strain; AID 1362; in the data active = inhibition above about 58%; tested in S. cerevisiae
L major viab = reduces viability of Leishmania major promastigotes. resazurin fluorescence viability. inhibition, % at 10 µM. 9% of 200,000 active. AID 1063; in the data active = inhibition above about 50%;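 note: promastigotes grown with compound for 44 hours at 28 °C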
Arbovirus inh = antivirals against arbovirus infection | AID 1251 | arbovirus infection cell-based antiviral screen | inhibition, % at 10 µM | 0.37% of 200,000 active; in the data active = inhibition above about 30%
CHOP confirm = confirmation of CHOP induction inhibitors. shares compounds with CHOP inh. CHO-CHOP promoter luciferase reporter, tunicamycin-induced, luminescence. inhibition, % at 10 µM. 45% of 2,100 active;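 active = mean of three repeat readings of reporter signal inhibition above a set limit, cut at about 70% in these data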
Hits are given with their value; i = inactive; nt = not tested or not shown. Sampled rows, rich in hits. Any-hit rate of the full collection: about 12%.

SMILES | CHOP inh | WT yeast gro inh | L major viab | Arbovirus inh | CHOP confirm
O=C(O)C(Oc1ccc2c(-c3ccccc3)cc(=O)oc2c1)c1ccccc1 (centres undefined) | i | nt | nt | nt | nt
COc1cccc(-n2nnnc2S(C)(=O)=O)c1 | 113 | i | 97 | i | 115
Cc1cccc(NC(=O)/C(C#N)=C/c2cn(CC(=O)NCc3ccco3)c3ccccc23)c1C | 108.8 | i | i | i | 90.5
CCCC(=O)NC(Nc1cc(C(F)(F)F)ccc1Cl)C(Cl)(Cl)Cl (centres undefined) | 96.6 | i | i | i | i
S=c1[nH]nc(COc2ccccc2)n1/N=C/C(Cl)=C/c1ccccc1 | 103 | 73 | 81 | i | i
OC(COC(c1ccc(F)cc1)c1ccc(F)cc1)CN1CCc2ccccc2C1 (centres undefined) | i | i | i | i | nt
Cc1ccccc1C1CCCN(Cc2nc(CC3CC3)no2)C1 (centres undefined) | i | i | i | i | nt
C=C(C)C(=O)Nc1cccc(C2=NOC3(C2)C[C@@H](C(N)=O)N(C(=O)CC(c2ccccc2)c2ccccc2)C3)c1 (some centres undefined) | i | nt | nt | nt | nt
O=C(Nc1cccc(S(=O)(=O)N2CCCCC2)c1)c1ccc2c(=O)n3c(nc2c1)CCCCC3 | i | i | i | i | nt
Cc1ccc(/C=N/n2c(C3CCCCC3)n[nH]c2=S)s1 | 105 | i | i | i | 96
COCC(=O)NNC(=S)Nc1cccc(C)c1C | i | i | i | i | nt
Cc1ccc(NC(=O)Cn2nnc3ccccc3c2=O)cc1C | i | i | i | i | nt
CCn1cc(C(=O)O)c(=O)c2ccc(Cc3ccccc3)nc21 | i | nt | nt | nt | nt
CCOc1cc(CNCc2cccs2)cc(Br)c1OCC | i | i | i | i | nt
O=C1CN(C(=O)CNCc2cccc(Cl)c2)c2ccccc2N1 | i | nt | nt | nt | nt
CCN1CCN(CC(O)COCCOc2ccc(Br)cc2)CC1 (centres undefined) | i | i | i | i | nt
O=C(Nc1ccccc1)C1=C[C@@H](C2CC2)C[C@@H](OCCCCO)O1 | i | i | i | i | nt
CCN1CCN(c2cc(C)c3cc(NC(=S)N4CCN(c5ccc(F)cc5)CC4)ccc3n2)CC1 | 106 | i | i | i | i
O=c1[nH]cnc2scc(-c3ccc(-c4ccccc4)cc3)c12 | 96 | i | i | i | i
CC(C)(C)c1ccc(S(=O)(=O)NCC(=O)Nc2sc3c(c2C(N)=O)CCCC3)cc1 | 107.4 | i | i | i | 91.5
CCCCOC(=O)n1c(SCC(=O)N(CC)CC)nc2ccccc21 | i | i | i | i | nt
CC(C)CCn1c(SCc2ccc(Cl)cc2)nc2c1c(=O)[nH]c(=O)n2C | 96.5 | i | i | i | 93.2
Cc1noc(NS(=O)(=O)c2ccc(NC(=O)c3ccc(N4C(=O)c5ccccc5C4=O)cc3)cc2)c1C | i | i | i | i | nt
OCCCNc1cc(-c2ccnc(Nc3cccc(Cl)c3)n2)ccn1 | 103 | nt | nt | nt | 107
CCOC(=O)CSC1=N/C(=C\c2ccc(OC)c(OC)c2)C(=O)N1C | i | i | i | i | nt
SMILES | CHOP inh | WT yeast gro inh | L major viab | Arbovirus inh | CHOP confirm
O=S(=O)(c1ccc(Cl)cc1)c1cnc(-c2cccnc2)nc1-c1ccccc1 | 99.5 | i | i | i | i
O=C(c1ccc(COc2ccc(Cl)cc2)o1)N1N=C(C(F)F)CC1(O)C(F)F (centres undefined) | 108.5 | i | i | i | 130.0
O=S(=O)(NCC(Nc1ccc(Cl)cc1)c1ccccc1)c1ccc(Cl)cc1 (centres undefined) | 107.9 | 74.1 | 58.3 | i | 112.1
BrC(=C\c1ccccc1)/C=N/N1CCN(Cc2ccccc2)CC1 | 97.8 | i | 53.4 | i | i
CN(C)NC(=S)NC(=O)C12CC3CC(CC(C3)C1)C2 | i | i | i | i | nt
CCO[C@@H]1OC(C(=O)Nc2ccccc2)=C[C@H](C2CC2)[C@H]1CCCO | i | i | i | i | nt
O=C(NCCc1ccc(F)cc1)c1cc(=O)c2ccccc2o1 | i | i | i | i | nt
Cc1cc(OCC(=O)N2CCOCC2)ccc1[N+](=O)[O-] | i | nt | nt | nt | nt
Cc1cc(C)c(S(=O)(=O)NCCn2c(C)cc3ccccc32)c(C)c1 | 101.5 | i | i | i | 74.8
CCOc1cc(CNc2ccc3c(c2)CCC3)ccc1OC | i | i | i | i | nt
O=c1c2ccccc2[nH]c(=S)n1CCCN1CCOCC1 | i | i | i | i | nt
CC(C(=O)Nc1ccccc1Br)c1ccc([N+](=O)[O-])cc1 (centres undefined) | i | i | i | i | nt
COc1ccc(C)cc1S(=O)(=O)N(C)CC(=O)Nc1ccc2c(c1)OCO2 | i | i | i | i | nt
COc1ccc(OC)c(NC(=O)c2cc(-c3cc(Cl)ccc3O)n[nH]2)c1 | 103 | i | i | i | i
Nc1n[nH]c(N)c1N=Nc1ccc2c(c1)OCO2 | i | i | i | i | nt
OC(CNCCc1ccc(C(F)(F)F)cc1)COc1ccc2ccccc2c1 (centres undefined) | 108 | i | 99 | i | 123
Cn1cccc1/C=C1\SC(=O)N(CC(=O)Nc2ccc(Cl)cc2)C1=O | 101 | i | i | i | i
Cc1cc(C)c(NC(=O)CSc2nc3ccc(NC(=O)CSc4nnnn4-c4ccccc4)cc3s2)c(C)c1 | 97.5 | i | i | i | i
CCOc1cc(S(=O)(=O)Nc2ccc(CC)cc2)ccc1Cl | 104 | i | i | i | 111
COC(=O)C1=C(C(=O)OC)[C@@H]2N(C)c3ccccc3[C@@]23C[C@@H](CO)N(C(=O)NCCBr)C3=N1 | i | nt | nt | nt | nt
O=C1CC(c2ccco2)CC(O)=C1C=Nc1ccccc1-c1ccccc1 (centres undefined) | 104 | i | i | i | 95
O=C(Nc1cccc(C(F)(F)F)c1)NC1CCN(S(=O)(=O)c2ccc(F)cc2)CC1 | 100 | i | i | i | 94
O=C(N/N=C/c1ccncc1)c1cc2c(ccc3ccccc32)o1 | 109 | i | i | i | i
C=CCOc1ccc(CNC(C)(C)CO)cc1OC | i | i | i | i | nt
C/C(=N\N=C1\NC(=O)C(CC(=O)Nc2ccc(C)c(Cl)c2)S1)C(C)(C)C (centres undefined) | 106 | i | i | i | 107
SMILES | CHOP inh | WT yeast gro inh | L major viab | Arbovirus inh | CHOP confirm
CC(C)Oc1cc(O)c2c(=O)c(-c3ccc(O)cc3)coc2c1 | nt | i | i | i | i
COc1ccc(/C=N\NC(=O)COc2ccc(C(C)(C)C)cc2)cc1Cn1nc(C)cc1C | 109.7 | i | i | i | 104.2
O=C1C2C3C=CC(C3=C(c3ccccc3)c3ccccc3)C2C(=O)N1Cc1ccccc1 (centres undefined) | i | i | i | i | nt
COc1ccccc1NS(=O)(=O)c1cc([N+](=O)[O-])ccc1N/N=C/c1c[nH]c2ccccc12 | 98 | i | i | i | i
O=C(COc1ncnc2ccccc12)Nc1ccc(S(=O)(=O)N2CCOCC2)cc1 | i | nt | nt | nt | nt
COc1ccc(N/N=C(\C=N\O)C(=O)c2ccc(OC)cc2)cc1 | nt | i | i | i | 73
CCNC(=O)/C(C#N)=C/c1c(N2CCOCC2)nc2ccccn2c1=O | i | i | i | i | nt
COc1ccc(C2N(c3cc(Cl)ccc3OC)C(=O)C3CCCN32)cc1OC (centres undefined) | i | i | i | i | nt
Cc1ccc(S(=O)(=O)NCC(=O)N(CC(=O)NCC2CCCO2)Cc2ccco2)cc1 (centres undefined) | i | i | i | i | nt
Nc1nc(Cl)nc2c1ncn2[C@@H]1O[C@H](COP(=O)(O)OP(=O)(O)OP(=O)(O)O)[C@H](O)C1O (some centres undefined) | i | nt | nt | nt | nt
NC(=S)N=Nc1c(O)[nH]c2c(Br)cc(Br)cc12 | 98.2 | i | i | i | i
CCOc1ccc(N(CC(=O)Nc2cccc(Cl)c2)S(=O)(=O)c2c(C)noc2C)cc1 | 107.5 | i | i | i | 80.9
CC(C(N)=O)N1C(=O)c2cccc3cccc1c23 (centres undefined) | i | i | i | i | nt
O=C(c1ccco1)N(CCC(c1ccccc1)c1ccco1)Cc1ccc(F)cc1 (centres undefined) | 108 | i | i | i | i
Nc1c(C(=O)NCCc2ccccc2)sc2nc(N3CCOCC3)c3c(c12)CCCC3 | i | i | i | i | nt
CCc1ccc(OCCNC(=O)c2ccccc2SCc2ccccc2)cc1 | 99.5 | i | i | i | 90.8

Compound activity (PubChem)
